{"source": "PubChem BioAssay AID2061306", "about": "(National Center for Advancing Translational Sciences (NCATS), 2025)", "note": "Results filed as inconclusive are left out. Calls of active or inactive are those of the source. The call rests on the fitted dose curve; in most records, active means well fitted inhibition curve with a large enough effect; inconclusive means small, poorly fitted or top-dose-only effect; inactive means flat fitted curve, though single readings scatter."}
{"test": "Identification of antibody-drug conjugate (ADC) payloads which are substrates of ATP-binding cassette drug efflux transporters: ABCB1-HEK293-pcDNA cell line", "details": "HEK293 empty-vector (pcDNA) control viability, CellTiter-Glo, 48 h", "excerpt": "Antibody-drug conjugates (ADCs) feature an antibody recognizing a specific protein joined to a potent toxic payload. Numerous antibody-drug conjugates have received FDA approval; however, clinical resistance arises. Resistance mechanisms include decreased expression or mutation of the antibody target, impaired payload release, or increased expression of ATP-binding cassette (ABC) efflux transporters associated with multidrug resistance. We therefore sought to characterize the interaction of ABC multidrug transporters with ADC payloads. We performed a high-throughput screen with 27 common ADC payloads using cells lines expressing ABC transporters P-glycoprotein (P-gp, encoded by ABCB1) or ABCG2 (encoded by ABCG2). Confirmatory assays were also performed using cells transfected to express P-gp, ABCG2, or MRP1 (encoded by ABCC1). Several commonly used ADC payloads were substrates of P-gp, including calicheamicin gamma1, monomethyl auristatin E, DM1, and DM4. All the pyrrolobenzodiazepines tested - SJG136, SGD-1882, SG2057, and SG3199 - were substrates of P-gp, ABCG2, and MRP1. […] These findings highlight the risk of transporter-mediated resistance with certain ADC payloads and underscore the importance of selecting payloads that evade ABC transporter recognition in future ADC development.\nHEK-293 cells were transfected with empty vector (pcDNA) or vector containing the human ABCB1 (MDR-19), ABCG2 (R-5), or ABCC1 gene (MRP1) and were maintained in EMEM with 2 mg/mL G418 added to maintain transporter expression. The HeLa derivative KB-3-1 and the P-gp overexpressing KB-8-5-11 subline were maintained in DMEM; KB-8-5-11 additionally received 100 ng/mL colchicine. H460 parental cells were obtained from the Division of Cancer Treatment and Diagnosis Tumor Repository, National Cancer Institute at Frederick, MD and were cultured in RPMI. The ABCG2 expressing subline H460 MX20 was generated by selecting H460 cells in 20 nM mitoxantrone. Media in all cases was supplemented with 10% FBS and 1% penicillin-streptomycin. We explored 27 common ADC payloads, in two orthogonal, paired cell line sets-a drug selected and transfected set for each transporter--to identify substrates of the ABC transporters P-gp and ABCG2. Compounds were sourced from Levena Biopharma (San Diego, CA), Selleck Chem (Houston, TX), ChemieTek (Indianapolis, IN), or Microsource Discovery Systems (Gaylordsville, CT). Screening was performed as previously described. Briefly, cells were plated at a density of 500 cells/well in 1536 well plates with compounds added using a 1536-head pin tool (Kalypsys, San Diego CA). Cells were incubated with cytotoxic drugs and processed with CellTiter Glo reagent (Promega, Madison, WI) to determine viability after 48 hours. P-gp substrates were identified by comparing compound activity between paired sets of low-expressing (sensitive) and over-expressing (resistant) cell lines."}
{"smiles": "COc1cccc2c1C(=O)c1c(O)c3c(c(O)c1C2=O)C[C@@](O)(C(=O)CO)C[C@@H]3O[C@H]1C[C@H]2[C@H](O[C@@H]3[C@@H](OC)OCCN32)[C@H](C)O1", "Potency": "0.0334 nM (active)"}
{"smiles": "COc1ccc(C2=CN3C(=O)c4cc(OC)c(OCCCOc5cc6c(cc5OC)C(=O)N5C=C(c7ccc(N)cc7)C[C@@H]5C=N6)cc4N=C[C@H]3C2)cc1", "Potency": "1.3 nM (active)"}
{"smiles": "COc1cc2cc(c1Cl)N(C)C(=O)C[C@H](O)[C@]1(C)O[C@H]1[C@H](C)C1C[C@@](O)(NC(=O)O1)[C@H](OC)/C=C/C=C(\\C)C2", "Potency": "2980 nM (active)"}
{"smiles": "COC(=O)c1cc2c3c(cc(O)c2[nH]1)N(C(=O)c1cc2cc(OC)c(OC)c(OC)c2[nH]1)CC3CCl", "note": "(stereo not given)", "Potency": "0.4 nM (active)"}
{"smiles": "CCc1c2c(nc3ccc(O)cc13)-c1cc3c(c(=O)n1C2)COC(=O)[C@]3(O)CC", "Potency": "4.7 nM (active)"}
{"smiles": "COc1cccc2c1C(=O)c1c(O)c3c(c(O)c1C2=O)C[C@@](O)(C(=O)CO)C[C@@H]3O[C@H]1C[C@H](N)[C@H](O)[C@H](C)O1", "Potency": "29.8 nM (active)"}
{"smiles": "CCN(C(C)=O)[C@H]1CO[C@@H](O[C@H]2[C@H](O[C@H]3C#C/C=C\\C#C[C@]4(O)CC(=O)C(NC(=O)OC)=C3/C4=C\\CSSSC)O[C@H](C)[C@@H](NO[C@H]3C[C@H](O)[C@H](SC(=O)c4c(C)c(I)c(O[C@@H]5O[C@@H](C)[C@H](O)[C@@H](OC)[C@H]5O)c(OC)c4OC)[C@@H](C)O3)[C@@H]2O)C[C@@H]1OC", "Potency": "1.5 nM (active)"}
{"smiles": "CC(C)(C)OC(=O)Nc1ccc2[nH]c(C(=O)N3C[C@@H](CCl)c4c3cc(O)c3ccccc43)cc2c1", "Potency": "8.4 nM (active)"}
{"smiles": "CCN[C@H]1CO[C@@H](O[C@H]2[C@H](O[C@H]3C#C/C=C\\C#C[C@]4(O)CC(=O)C(NC(=O)OC)=C3/C4=C\\CSSSC)O[C@H](C)[C@@H](NO[C@H]3C[C@H](O)[C@H](SC(=O)c4c(C)c(I)c(O[C@@H]5O[C@@H](C)[C@H](O)[C@@H](OC)[C@H]5O)c(OC)c4OC)[C@@H](C)O3)[C@@H]2O)C[C@@H]1OC", "Potency": "0.2 nM (active)"}
{"smiles": "CN(C)CCOc1ccc2[nH]c(C(=O)N3C[C@@H](CCl)c4c3cc(O)c3ccccc43)cc2c1", "Potency": "0.4 nM (active)"}
